Legend:
Assay in all cases: DAPPL (digital affinity profiling via proximity ligation, sequencing); 10 mM Tris-HCl pH 7.5, 50 mM NaCl, 1 mM DTT, 4% glycerol, room temperature, 30 min; GST-TFs on glutathione beads, 16-mer random dsDNA library, 0.1% formaldehyde crosslink after washing; high values mean tight binding
Details in all cases: protein: recombinant; tags: N-terminal GST; dsDNA, one strand shown
[1] = target: T1, ERF (Homo sapiens, UniProt P50548 1-548)
T1 sequence: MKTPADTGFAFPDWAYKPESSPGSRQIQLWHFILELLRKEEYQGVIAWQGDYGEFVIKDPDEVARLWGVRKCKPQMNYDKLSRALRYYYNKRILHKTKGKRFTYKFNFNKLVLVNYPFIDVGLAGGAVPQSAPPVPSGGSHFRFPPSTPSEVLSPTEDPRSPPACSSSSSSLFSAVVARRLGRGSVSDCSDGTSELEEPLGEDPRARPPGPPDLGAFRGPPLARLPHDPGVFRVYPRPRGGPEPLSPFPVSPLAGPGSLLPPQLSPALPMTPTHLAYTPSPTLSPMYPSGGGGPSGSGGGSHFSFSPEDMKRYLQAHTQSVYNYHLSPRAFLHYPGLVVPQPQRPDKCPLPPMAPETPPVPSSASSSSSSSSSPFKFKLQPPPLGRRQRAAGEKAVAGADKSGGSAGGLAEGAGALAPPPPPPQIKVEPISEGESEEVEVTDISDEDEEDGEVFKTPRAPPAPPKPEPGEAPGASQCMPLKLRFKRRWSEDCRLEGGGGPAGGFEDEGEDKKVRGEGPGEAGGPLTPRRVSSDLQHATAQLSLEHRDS
Outline: (§1)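 Binding signal is defined as a hexamer's read frequency for one factor over its frequency for the tag-only sample. To obtain reads, GST-fused human transcription factors were expressed in yeast, captured on glutathione beads, barcoded with DNA and pooled with that sample. Pools met 200 nmole of a 16-mer random double-stranded DNA library in Tris/NaCl/DTT/glycerol buffer for 30 min at room temperature before washing, 0.1% formaldehyde crosslinking, proximity ligation (BsaI/T4 ligase, 1 h, 37 °C), PCR and Illumina NextSeq500 sequencing.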

[2] = target: T2, ETV3L (Homo sapiens, UniProt Q6ZN32 1-361)
T2 sequence: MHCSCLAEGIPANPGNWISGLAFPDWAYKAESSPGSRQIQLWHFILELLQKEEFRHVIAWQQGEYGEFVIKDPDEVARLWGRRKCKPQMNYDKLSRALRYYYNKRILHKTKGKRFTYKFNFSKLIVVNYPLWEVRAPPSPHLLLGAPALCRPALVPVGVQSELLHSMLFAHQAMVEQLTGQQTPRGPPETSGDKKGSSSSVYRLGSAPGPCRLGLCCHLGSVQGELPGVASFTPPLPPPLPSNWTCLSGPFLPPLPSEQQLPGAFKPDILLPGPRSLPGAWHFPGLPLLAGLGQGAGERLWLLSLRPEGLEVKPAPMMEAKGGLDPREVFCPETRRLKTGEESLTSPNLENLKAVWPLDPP
Outline: as §1

[3] = target: T3, ETS2 (Homo sapiens, UniProt P15036 1-469)
T3 sequence: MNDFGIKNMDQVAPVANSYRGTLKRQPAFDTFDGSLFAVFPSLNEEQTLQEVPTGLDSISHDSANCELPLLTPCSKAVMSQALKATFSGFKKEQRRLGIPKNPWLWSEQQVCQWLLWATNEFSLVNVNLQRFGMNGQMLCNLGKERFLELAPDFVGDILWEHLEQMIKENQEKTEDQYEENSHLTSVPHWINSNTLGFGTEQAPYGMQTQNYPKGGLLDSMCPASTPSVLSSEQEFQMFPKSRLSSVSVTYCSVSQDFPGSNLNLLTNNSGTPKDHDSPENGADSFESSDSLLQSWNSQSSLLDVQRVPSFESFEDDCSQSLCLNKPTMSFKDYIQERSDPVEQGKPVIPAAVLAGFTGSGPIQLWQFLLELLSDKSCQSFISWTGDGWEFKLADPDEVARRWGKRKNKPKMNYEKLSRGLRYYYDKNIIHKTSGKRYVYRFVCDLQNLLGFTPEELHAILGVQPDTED
Outline: as §1

[4] = target: T4, SPDEF (Homo sapiens, UniProt O95238 1-335)
T4 sequence: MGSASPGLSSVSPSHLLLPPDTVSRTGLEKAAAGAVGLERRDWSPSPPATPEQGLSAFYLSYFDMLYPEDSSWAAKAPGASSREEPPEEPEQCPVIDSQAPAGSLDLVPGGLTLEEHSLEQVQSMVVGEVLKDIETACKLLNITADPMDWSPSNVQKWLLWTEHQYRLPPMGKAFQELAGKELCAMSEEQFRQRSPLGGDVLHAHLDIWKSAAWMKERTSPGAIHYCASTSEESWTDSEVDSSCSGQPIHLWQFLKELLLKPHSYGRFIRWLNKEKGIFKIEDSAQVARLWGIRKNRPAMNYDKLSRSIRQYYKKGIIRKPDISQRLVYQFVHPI
Outline: as §1

[5] = target: T5, ETV7 (Homo sapiens, UniProt Q9Y603 1-341)
T5 sequence: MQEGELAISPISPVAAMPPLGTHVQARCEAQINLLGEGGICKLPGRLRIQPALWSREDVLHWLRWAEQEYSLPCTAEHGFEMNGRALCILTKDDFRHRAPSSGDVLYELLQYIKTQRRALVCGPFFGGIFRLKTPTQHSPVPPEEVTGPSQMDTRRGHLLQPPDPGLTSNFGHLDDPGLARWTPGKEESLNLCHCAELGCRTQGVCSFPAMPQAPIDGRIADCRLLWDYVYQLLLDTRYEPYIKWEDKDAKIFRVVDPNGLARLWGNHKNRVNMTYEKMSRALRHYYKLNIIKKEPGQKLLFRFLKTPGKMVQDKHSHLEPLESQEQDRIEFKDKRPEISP
Outline: as §1

[6] = target: T6, ELF5 (Homo sapiens, UniProt Q9UKW6-2 1-255)
T6 sequence: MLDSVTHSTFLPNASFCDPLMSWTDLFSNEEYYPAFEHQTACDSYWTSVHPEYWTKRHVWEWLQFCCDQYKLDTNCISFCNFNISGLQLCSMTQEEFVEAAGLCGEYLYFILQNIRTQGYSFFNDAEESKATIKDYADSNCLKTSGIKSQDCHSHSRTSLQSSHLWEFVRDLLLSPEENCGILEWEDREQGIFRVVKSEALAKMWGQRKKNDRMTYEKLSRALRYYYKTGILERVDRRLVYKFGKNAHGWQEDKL
Outline: as §1

[7] = target: T7, ETV3 (Homo sapiens, UniProt P41162-2 1-143)
T7 sequence: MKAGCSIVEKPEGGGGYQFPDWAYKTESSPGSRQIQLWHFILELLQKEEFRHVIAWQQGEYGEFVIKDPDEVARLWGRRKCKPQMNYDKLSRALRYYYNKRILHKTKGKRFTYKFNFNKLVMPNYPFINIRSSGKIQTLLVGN
Outline: as §1

[8] = target: ETV6 (Homo sapiens, UniProt P41212 1-452)
Chain of ETV6 (P41212 whole entry): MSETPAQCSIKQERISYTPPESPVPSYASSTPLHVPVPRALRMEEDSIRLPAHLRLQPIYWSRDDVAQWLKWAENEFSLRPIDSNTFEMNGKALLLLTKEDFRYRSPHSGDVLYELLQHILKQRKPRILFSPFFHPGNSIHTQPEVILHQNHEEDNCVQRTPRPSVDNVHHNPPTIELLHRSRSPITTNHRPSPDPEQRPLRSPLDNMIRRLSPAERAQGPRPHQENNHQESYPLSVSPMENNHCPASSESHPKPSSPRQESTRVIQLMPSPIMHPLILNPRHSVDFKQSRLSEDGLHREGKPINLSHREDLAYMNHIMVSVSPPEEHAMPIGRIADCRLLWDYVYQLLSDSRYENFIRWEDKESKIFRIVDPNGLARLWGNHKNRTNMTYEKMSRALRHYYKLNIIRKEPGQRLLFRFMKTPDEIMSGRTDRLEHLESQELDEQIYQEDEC
Outline: as §1

## CGCCCC
[1]
  binding signal: 1.28 fold enrichment (6-mer frequency, TF over GST control)
[2]
  binding signal: 1.31 fold enrichment (6-mer frequency, TF over GST control)
[3]
  binding signal: 1.05 fold enrichment (6-mer frequency, TF over GST control)
[4]
  binding signal: 1.18 fold enrichment (6-mer frequency, TF over GST control)
[5]
  binding signal: 1.2 fold enrichment (6-mer frequency, TF over GST control)
[6]
  binding signal: 1.1 fold enrichment (6-mer frequency, TF over GST control)
[7]
  binding signal: 1.16 fold enrichment (6-mer frequency, TF over GST control)
[8]
  binding signal: 1.19 fold enrichment (6-mer frequency, TF over GST control)

## CGACCA
[1]
  binding signal: 1.19 fold enrichment (6-mer frequency, TF over GST control)
[2]
  binding signal: 1.33 fold enrichment (6-mer frequency, TF over GST control)
[3]
  binding signal: 1.29 fold enrichment (6-mer frequency, TF over GST control)
[4]
  binding signal: 1.24 fold enrichment (6-mer frequency, TF over GST control)
[5]
  binding signal: 1.16 fold enrichment (6-mer frequency, TF over GST control)
[6]
  binding signal: 1.2 fold enrichment (6-mer frequency, TF over GST control)
[7]
  binding signal: 1.2 fold enrichment (6-mer frequency, TF over GST control)
[8]
  binding signal: 1.33 fold enrichment (6-mer frequency, TF over GST control)

## GTTACA
[1]
  binding signal: 1.24 fold enrichment (6-mer frequency, TF over GST control)
[2]
  binding signal: 1.06 fold enrichment (6-mer frequency, TF over GST control)
[3]
  binding signal: 1.2 fold enrichment (6-mer frequency, TF over GST control)
[4]
  binding signal: 1.21 fold enrichment (6-mer frequency, TF over GST control)
[5]
  binding signal: 1.12 fold enrichment (6-mer frequency, TF over GST control)
[6]
  binding signal: 1.14 fold enrichment (6-mer frequency, TF over GST control)
[7]
  binding signal: 1.09 fold enrichment (6-mer frequency, TF over GST control)
[8]
  binding signal: 1.07 fold enrichment (6-mer frequency, TF over GST control)

## ACCTCC
[1]
  binding signal: 1.35 fold enrichment (6-mer frequency, TF over GST control)
[2]
  binding signal: 1.49 fold enrichment (6-mer frequency, TF over GST control)
[3]
  binding signal: 1.41 fold enrichment (6-mer frequency, TF over GST control)
[4]
  binding signal: 1.5 fold enrichment (6-mer frequency, TF over GST control)
[5]
  binding signal: 1.4 fold enrichment (6-mer frequency, TF over GST control)
[6]
  binding signal: 1.49 fold enrichment (6-mer frequency, TF over GST control)
[7]
  binding signal: 1.33 fold enrichment (6-mer frequency, TF over GST control)
[8]
  binding signal: 1.4 fold enrichment (6-mer frequency, TF over GST control)

## CCACTG
[1]
  binding signal: 1.22 fold enrichment (6-mer frequency, TF over GST control)
[2]
  binding signal: 1.15 fold enrichment (6-mer frequency, TF over GST control)
[3]
  binding signal: 1.16 fold enrichment (6-mer frequency, TF over GST control)
[4]
  binding signal: 1.14 fold enrichment (6-mer frequency, TF over GST control)
[5]
  binding signal: 1.1 fold enrichment (6-mer frequency, TF over GST control)
[6]
  binding signal: 1.09 fold enrichment (6-mer frequency, TF over GST control)
[7]
  binding signal: 1.15 fold enrichment (6-mer frequency, TF over GST control)
[8]
  binding signal: 1.22 fold enrichment (6-mer frequency, TF over GST control)

## CCTCAT
[1]
  binding signal: 1.32 fold enrichment (6-mer frequency, TF over GST control)
[2]
  binding signal: 1.37 fold enrichment (6-mer frequency, TF over GST control)
[3]
  binding signal: 1.29 fold enrichment (6-mer frequency, TF over GST control)
[4]
  binding signal: 1.31 fold enrichment (6-mer frequency, TF over GST control)
[5]
  binding signal: 1.25 fold enrichment (6-mer frequency, TF over GST control)
[6]
  binding signal: 1.58 fold enrichment (6-mer frequency, TF over GST control)
[7]
  binding signal: 1.32 fold enrichment (6-mer frequency, TF over GST control)
[8]
  binding signal: 1.39 fold enrichment (6-mer frequency, TF over GST control)

## CATTTC
[1]
  binding signal: 1.72 fold enrichment (6-mer frequency, TF over GST control)
[2]
  binding signal: 1.81 fold enrichment (6-mer frequency, TF over GST control)
[3]
  binding signal: 1.87 fold enrichment (6-mer frequency, TF over GST control)
[4]
  binding signal: 1.75 fold enrichment (6-mer frequency, TF over GST control)
[5]
  binding signal: 1.68 fold enrichment (6-mer frequency, TF over GST control)
[6]
  binding signal: 2.15 fold enrichment (6-mer frequency, TF over GST control)
[7]
  binding signal: 1.87 fold enrichment (6-mer frequency, TF over GST control)
[8]
  binding signal: 2.02 fold enrichment (6-mer frequency, TF over GST control)
